RAM network inh – inhibitors of the yeast RAM network; inhibition, % at 50 µM; actives 1.8% (n = 190,000); AID 868; S. cerevisiae dse1pr::URA3 reporter, 5-FOA growth OD615, 2 d; analog-sensitive cbk1-as2 kinase mutant strain;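 active = inhibition above a set limit, 3 SD over mean compound inhibition, cut at about 8.4% in these data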;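 note: 0% = DMSO-only wells with no growth and 100% = 10 µM 1-NA-PP1 full growth; inhibition rescues growth on 5-FOA so higher OD means more RAM inhibition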
KCC2 mod – modulates chloride dependent transport by human KCC2. B-score of Tl+ flux slope (higher = more flux/activation; lower = inhibition) at 10 µM. actives 2.2% (n = 190,000). KCC2 cells, thallium flux FluoZin-2 fluorescence. Q9H2X9;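 active = thallium flux slope and its plate-corrected score both differing from the plate sample mean at a set confidence after two filtering rounds, in either direction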;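 note: slope of fluorescence scaled to starting intensity during 10 to 20 s after thallium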
Target sequence (Q9H2X9 whole entry, looked up): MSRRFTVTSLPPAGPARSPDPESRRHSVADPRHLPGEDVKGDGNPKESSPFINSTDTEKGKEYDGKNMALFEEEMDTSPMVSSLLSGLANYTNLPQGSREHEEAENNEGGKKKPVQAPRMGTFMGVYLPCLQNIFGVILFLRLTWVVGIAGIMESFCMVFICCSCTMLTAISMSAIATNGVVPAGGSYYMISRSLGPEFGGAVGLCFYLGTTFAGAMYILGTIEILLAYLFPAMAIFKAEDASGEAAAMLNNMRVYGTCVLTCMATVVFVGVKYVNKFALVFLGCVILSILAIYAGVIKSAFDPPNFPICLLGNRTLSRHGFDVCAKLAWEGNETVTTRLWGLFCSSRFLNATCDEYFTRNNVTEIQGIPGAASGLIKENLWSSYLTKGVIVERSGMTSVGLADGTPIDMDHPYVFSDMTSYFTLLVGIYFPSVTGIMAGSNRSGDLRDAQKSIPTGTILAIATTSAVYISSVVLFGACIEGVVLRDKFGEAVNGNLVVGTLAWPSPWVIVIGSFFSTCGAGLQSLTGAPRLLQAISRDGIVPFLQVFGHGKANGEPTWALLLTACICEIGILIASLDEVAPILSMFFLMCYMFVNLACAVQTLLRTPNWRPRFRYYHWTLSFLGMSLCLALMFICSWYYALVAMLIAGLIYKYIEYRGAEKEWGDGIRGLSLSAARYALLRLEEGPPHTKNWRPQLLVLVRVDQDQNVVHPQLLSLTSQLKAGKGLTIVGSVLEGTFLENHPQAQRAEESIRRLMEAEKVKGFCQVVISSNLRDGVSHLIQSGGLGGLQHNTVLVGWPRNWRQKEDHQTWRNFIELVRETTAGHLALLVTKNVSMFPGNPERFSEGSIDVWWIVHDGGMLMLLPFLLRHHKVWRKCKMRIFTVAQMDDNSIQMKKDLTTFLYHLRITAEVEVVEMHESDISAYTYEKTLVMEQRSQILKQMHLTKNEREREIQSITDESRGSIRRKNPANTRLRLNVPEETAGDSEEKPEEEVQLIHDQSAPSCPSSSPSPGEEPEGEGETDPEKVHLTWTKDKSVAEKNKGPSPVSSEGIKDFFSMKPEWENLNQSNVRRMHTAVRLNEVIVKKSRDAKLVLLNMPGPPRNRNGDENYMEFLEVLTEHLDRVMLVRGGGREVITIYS
S1P4 antagonist – human S1P4 receptor antagonism. AID 1510. actives 0.26% (n = 220,000). O95977. inhibition, % at 4.98 µM. S1P4-expressing cells, antagonist mode, reporter read-out; in the data active = inhibition above about 29%;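 note: 0% = wells stimulated with agonist and 100% = vehicle wells without agonist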
ROMK mod – modulators of human ROMK potassium channel. P48048. Tet-inducible ROMK, thallium flux fluorescence; actives lie on both sides. B-score at 10 µM. actives 2% (n = 130,000). AID 1918;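 active = signal ratio slope over the read window, or its plate-corrected B-score, at least 3 SD from the plate mean, either direction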;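 note: B-score of the F/F0 ratio slope over 7 to 12 s after thallium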
S1P4 ag – human S1P4 receptor agonism | activation, % at 4.98 µM | actives 0.35% (n = 220,000) | O95977 | AID 1509 | S1P4-expressing cell line, agonist reporter assay; in the data active = activation above about 11%;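 note: 0% = DMSO vehicle and 100% = reference agonist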
S1P3 antagonist – blocks the human S1P3 receptor; inhibition, % at 4.98 µM; actives 0.27% (n = 170,000); Q99500; CHO S1P3 NFAT-BLA reporter, FRET fluorescence, antagonist mode;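 active = inhibition above the plate cutoff, the mean inhibition of test wells on that plate plus 3 SD, cut at about 28% in these data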;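 note: cells challenged with S1P at its EC80 of 0.8 µM; blue over green emission ratio from cleaved BLA substrate after 4 h stimulation; 0% = S1P-stimulated wells and 100% = unstimulated DMSO-only wells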
* marks the source's active call; other numbers are inactive results; · = no result given. Most compounds without a hit are left out; they make up all but 5.1% or so of the library.

SMILES	RAM network inh	KCC2 mod	S1P4 antagonist	ROMK mod	S1P4 ag	S1P3 antagonist
Cc1ccc(C(=O)O/N=C/c2c(C(F)(F)F)nn(C)c2Sc2ccc(Cl)cc2)cc1	9.6*	0.36	-24	-0.11	4	·
O=C1NCCN/C1=C\C(=O)c1ccc(Cl)cc1	·	-0.006	-7	·	1	-5
CCCOC(=O)CSc1nc(N)c(C#N)c(-c2ccco2)c1C#N	9.3*	0.28	-14	·	2	·
CCN=C1S/C(=C\c2ccc(N3CCOCC3)cc2C)C(=O)N1CC	10*	0.89	-8	-0.53	1	1
COc1ccc(CC(=O)Nc2cccc(-c3nnc(-c4ccc(C)cc4)o3)c2)cc1OC	1	-0.033	-2	0.36	-2	-11
O=C(O)CCC(=O)Nc1ccccc1Oc1ccccc1	-1	-0.08	-7	-0.44	-1	-11
CCc1ccc(NC(=S)NNC(=O)c2ccccc2OC(F)F)cc1	-1	18*	4	·	-1	24
O=C(NCc1ccccc1)c1ccc2c(=O)[nH]c3c(C(=O)NCC4CCCO4)sc(=S)n3c2c1 (centres undefined)	4	-2.8	2	-0.077	-2	-4
CC(=O)Nc1cccc(NC(=O)c2cc(-c3cccnc3)nc3ccc(Br)cc23)c1	3	0.53	12	·	0	·
COc1ccc(C(=O)N2CCN(c3nc4cc(C)ccc4cc3C#N)CC2)c(OC)c1	0	1	-8	·	-1	20
COc1cc(/C=C2/SC(=S)N(c3ccccc3)C2=O)ccc1Oc1nc(N2CCOCC2)nc(N2CCOCC2)n1	9.3*	-0.6	-27	0.26	-3	11
COC(=O)c1ccc(-c2ccco2)n1Cc1nc(-c2ccc(OC)c(OC)c2)oc1C	8.4*	-0.46	-17	·	2	18
Cc1cc(O)c(/C=N/OCc2ccc(Cl)cc2Cl)c(=O)o1	1	0.019	-6	0.42	0	-22
O=S(=O)(NCc1ccccc1)c1ccc(S(=O)(=O)N(Cc2cccs2)CC2CCCO2)cc1 (centres undefined)	8.9*	·	12	1.8	0	·
CCCCOc1ccc(Nc2cc(Cl)ccc2C(=O)O)cn1	·	13*	-7	3.1*	1	-4
COc1ccc(N(CC(=O)NCCSCc2ccco2)S(=O)(=O)c2ccccc2)cc1	9.3*	·	-3	-0.93	1	2
COc1cccc(N/C(SCc2cccc([N+](=O)[O-])c2)=C(/C#N)C(N)=O)c1	8.5*	-0.44	3	-0.51	-1	-1
CCOC(=O)C1CNc2cc(S(=O)(=O)CC)ccc2O1 (centres undefined)	3	0.91	-2	0.49	-1	-23
CC(C)CN(CC(C)C)S(=O)(=O)N1CCC(C(=O)NCc2ccc3c(c2)OCO3)CC1	5	0.23	-6	-0.016	0	7
CCOC(=O)c1ccc(NC(=O)COc2ccc(S(=O)(=O)NC(C)(C)C)cc2)cc1	2	0.24	-10	0.7	-1	·
COc1ccc(COc2cc(-c3cccc(OC)c3)nc3ccc(NC(=O)c4ccc(C)cc4)cc23)cc1	8.6*	0.12	-4	1.4	1	20
COc1ccc(CN(C(=O)Cn2nnc(-c3ccc(C)o3)n2)C(C(=O)NCC2CCCO2)c2ccco2)cc1 (centres undefined)	9.1*	0.089	0	0.14	0	-14
Cc1cc(C)nc(SCC(=O)Nc2nonc2N)n1	0	-0.45	7	0.63	1	-16
CCCOC(=O)c1ccc(NC(=O)/C=C/c2cccs2)cc1	10*	-0.73	-10	-0.11	1	4
COc1ccc(NC2=Nc3ccccc3N3C2=Nc2c(c(C)nn2-c2ccc(C)cc2)C3c2cccnc2)cc1 (centres undefined)	4	·	-5	-1	0	·
SMILES	RAM network inh	KCC2 mod	S1P4 antagonist	ROMK mod	S1P4 ag	S1P3 antagonist
COc1cccc(C2CC(c3ccccc3)=NN2S(=O)(=O)c2ccc(C)cc2)c1OC (centres undefined)	11*	0.31	-9	-8.1*	1	-2
COc1ccc(S(=O)(=O)Nc2nc3c(s2)CCCC3)cc1	0	-0.29	-33	0.021	-1	-8
Cc1cc(C)cc(NC(=O)CSc2nnc(-c3ccccc3Br)o2)c1	11*	·	-8	0.67	3	-8
O=C(Nc1ccccc1)C1=C[C@@H](C2CC2)C[C@@H](OCCCCO)O1	1	-0.058	-6	·	1	-20
O=C(NC(=S)N1CCN(c2ccc([N+](=O)[O-])cc2)CC1)c1ccco1	4	0.72	-1	1.2	1	-21
NC(=S)N/N=C1\CCSc2ccc(Cl)cc21	·	-0.035	4	-0.73	1	5
O=C(COC(=O)c1ccco1)Nc1nc2ccccc2s1	3	·	6	-0.92	-1	7
O=C(NC(=S)NCc1ccc(-c2nc3ccccc3s2)cc1)c1ccco1	4	6.4*	2	·	0	-21
Cc1ccc(CNC(=O)Cc2csc(Nc3nc(=S)[nH]c4ccccc34)n2)cc1	4	9.7*	-14	·	0	·
O=C(NNC(=O)c1cccnc1SCc1cccc([N+](=O)[O-])c1)c1ccccn1	2	6.9*	-18	-0.017	-1	-10
CCNC(=O)C1CC(=O)N(CCCc2ccccc2)C(=Nc2ccccc2)S1 (centres undefined)	·	0.15	3	·	1	0
CCOc1ccc2nc(N3C(=O)/C(=C/c4ccccc4)NC3=S)sc2c1	2	62*	-1	·	2	-4
CCOc1ccc(-c2nc(C#N)c(NCc3ccc4c(c3)OCO4)o2)cc1	11*	-0.3	-12	·	-1	4
COC(=O)/C(=C\c1ccc2c(c1)c1ccccc1n2C)NC(=O)c1ccccc1	8.6*	-1.3	-14	·	0	-8
COc1ccccc1NC(=O)Cc1csc(N)n1	2	-0.052	20	·	0	-13
OCCN1CCN(C(=S)c2ccc(Br)cc2)CC1	0	0.95	-17	·	1	·
CN([C@@H](Cc1ccc(OS(=O)(=O)c2cccc3cnccc23)cc1)C(=O)N1CCN(c2ccccc2)CC1)S(=O)(=O)c1cccc2cnccc12	9.2*	0.46	-7	·	0	-8
COc1ccc2c(c1)CCC(C)N2C(=O)C(=O)c1c[nH]c2ccccc12 (centres undefined)	·	-0.75	6	-0.033	1	-10
O=S(=O)(Nc1cccc2c1CCCC2)c1ccc(Cl)cc1	9.2*	-0.54	-10	-0.52	2	-5
Fc1cccc2sc(Nc3nc4cc5c(cc4s3)OCO5)nc12	2	23*	-5	0.063	0	8
O=C(NC(=S)Nc1nc2ccccc2s1)c1ccco1	8.8*	37*	-23	·	2	-27
O=C(NC(=S)N1CCN(c2ccc(Cl)cc2[N+](=O)[O-])CC1)c1ccco1	1	17*	-1	·	-1	15
COc1ccc(CC(=O)Nc2nc(-c3cc(OC)ccc3OC)cs2)cc1	7	0.42	2	-0.85	-1	-11

Bioassay records (PubChem)
